In ChEMBL document CHEMBL3988442, “University of Dundee, Small-Polar-MMV Screening Library” (2021):
Hit rate of the full screen: of about 48,000 compounds, about 13,000 (27%) showed an effect of 50% or more. The list shows a part of the results.

Each compound was assayed on Wolbachia pipientis (assay: Anti-Wolbachia Cell-Based Screen). Conditions: 5 µM.
Type: functional
Design: scale not given: in the data most compounds retested in dose-response had high values

SMILES | Percent Effect
CCC(O)CN1CCN(C(=O)c2ccnc(N(C)C)c2)CC1 (stereo unspecified) | -16.43%
O=C(O)C(F)(F)F.O=C(O)C(F)(F)F.O=C(O)C(F)(F)F.c1coc(CN2CCOC3(COCCN(Cc4ccncc4)C3)C2)c1 (stereo unspecified) | -11.91%
CCN(CC)Cc1cc(=O)n2c(n1)CN(C(=O)c1ccnnc1)CCC2.O=C(O)C(F)(F)F | 96.84%
CC(=O)N(Cc1ncc(C)o1)C1CCN(Cc2ccncc2Cl)C1 (stereo unspecified) | -1.852%
Cn1c(=O)n(C)c2nc(Br)c(CC(=O)c3ccccc3)n2c1=O | 113.8%
CCc1ncc(CN(C)C2CCN(c3sccc3C#N)C2=O)s1 (stereo unspecified) | 0.715%
O=C(NCCOc1ncc(Cl)cc1Cl)c1ccoc1 | 25.9%
COC[C@@]12CCO[C@@H]1CCN(C(=O)C1CC(F)(F)C1)C2 | -30.77%
CN(Cc1noc(C(C)(C)C)n1)C1CCCN(c2cccnn2)C1 (stereo unspecified) | 102.2%
CC(O)CN1CCN(C(=O)c2cn(-c3ccccc3Cl)nn2)CC1 (stereo unspecified) | 5.18%
COc1cc(CNCCn2cc(C)cn2)c2c(c1)CC(C)O2 (stereo unspecified) | -8.791%
Cc1nc(C)n(CC2CCCN2c2ncnc3ccsc23)n1 (stereo unspecified) | 106.3%
COc1ccccc1OC1(C(=O)O)CCN(c2nccnc2OC)CC1 | -49.7%
CC(C)c1nc(CCNC(=O)NCc2ccnc(N(C)C)c2)cs1 | 6.649%
O=C(CCCn1nnc(-c2ccc(F)cc2)n1)N1CCOCC(CO)C1 (stereo unspecified) | -1.392%
Cc1cnn(CC2CN(Cc3nnc(C4CC4)o3)CCO2)c1 (stereo unspecified) | -1.438%
COCCNC(=O)c1ccnn1-c1ccc2ccccn12 | -19.09%
COCC1CC2(CCN(C(=O)c3occc3C)CC2)CN1C(C)C.O=C(O)C(F)(F)F (stereo unspecified) | 98.04%
O=C(CN1CCCC(CO)C1)NCCOc1cccc(Cl)c1 (stereo unspecified) | 0.8563%
CCCc1cc(NCc2nc(COC)no2)n2nccc2n1 | -5.978%
COc1ccc(N2CCC(N3C[C@H](NC(C)=O)[C@@H](C(C)C)C3)CC2)cc1 | 0.1798%

SMILES | Percent Effect
CC(C)NC(=O)C1CCC2(CCN(c3ncccn3)CC2)CO1 (stereo unspecified) | -6.885%
COc1ccc(C(=O)NCCCOC(C)c2ccccc2)c(OC)c1 (stereo unspecified) | 92.39%
CC(C)CN(CC(C)C)Cn1ncc2cn(-c3ccccc3)nc2c1=O | 8.982%
Cc1nc(CN2CCc3nc(NC(C)C)nc(C)c3C2)cs1 | 12.48%
Cc1cc(F)ccc1OC1(C(=O)O)CCN(Cc2cccnc2N)CC1 | -8.297%
NC(=O)CSc1ccccc1NC(=O)CC1C=CCC1 (stereo unspecified) | 119.4%
Cc1ccc(CCNC(=O)NCCCC(N)=O)c(C)c1 | -5.264%
CC(C(=O)N(Cc1ccccc1)CC(F)(F)F)S(C)(=O)=O (stereo unspecified) | 3.578%
COc1ccc(C2(NCc3c(C)nc4c(C)cccn34)CCCC2)cc1.O=C(O)CC(O)(CC(=O)O)C(=O)O | 147.1%
O=C(COCC1CCCO1)N(Cc1cccnc1)c1ccc(F)cc1 (stereo unspecified) | 100.3%
OCCn1cc(CN2CCN(CCOc3ccccc3F)CC2)cn1 | 2.742%
CC(=O)NC1CCCN(C(=O)NCc2cccnc2-n2cccn2)C1 (stereo unspecified) | -5.614%
O=S(=O)(C1CC1)N1CCn2c(Cn3cncn3)cnc2C1 | 13.19%
Cc1nccn1-c1ncccc1CNC(=O)c1ccc(O)nc1 | -1.557%
Cc1c(Br)cccc1C(=O)NCCC1CCCNC1.Cl (stereo unspecified) | 6.591%
CC(C)Nc1cc(N2CCC(n3cc(C4CC4)nn3)CC2)ncn1 | 77.15%
O=C(c1c(F)cccc1Br)N1CCCOCC1 | -0.116%
O=C(NCc1nncn1C1CC1)Nc1ccc(OC2CCC2)c(F)c1 | 8.636%
FC1(F)CCN(Cc2cccnc2)CC12CCN(c1ccccc1)C2.O=C(O)C(F)(F)F.O=C(O)C(F)(F)F.O=C(O)C(F)(F)F (stereo unspecified) | 93.27%
Cc1ncc(CN2CCCC(c3cc(C(N)=O)[nH]n3)C2)s1 (stereo unspecified) | 121.8%
O=C(C1CCC1)N1CCCC(c2cccc(-n3ccnc3)n2)C1 (stereo unspecified) | 120%

SMILES | Percent Effect
Cn1ccc(C(=O)N2CCOC3(COCCN(CC4CC4)C3)C2)n1.O=C(O)C(F)(F)F (stereo unspecified) | 108.5%
COc1cc(CCC(=O)N2CCC(c3cc4nccnc4[nH]3)CC2)on1 | 109.8%
O=C(O)c1ccnc(-c2ccnc(COc3ccccc3Cl)n2)c1 | -33.61%
COC(C)c1nc(CN2CCCNCC2)cs1 (stereo unspecified) | 4.679%
Cc1ccc(C(CNCc2cccnc2)N2CCOCC2)s1 (stereo unspecified) | 5.338%
Cc1sc2nc(C(F)(F)F)nc(N3CCCN(C)CC3)c2c1C | 3.641%
Cn1cc(CN2C[C@@H]3COC[C@]3(CNC(=O)c3ccsc3)C2)cn1.O=C(O)C(F)(F)F | -12.06%
Cc1[nH]c(=O)sc1S(=O)(=O)N1CCCC1C(=O)NCc1ccsc1 (stereo unspecified) | 1.823%
O=C(Nc1ccn(Cc2cccc3cccnc23)n1)C1COCCO1 (stereo unspecified) | -13.67%
CSc1c[nH]nc1NS(=O)(=O)c1ccc(C)c(C)c1 | 4.625%
O=C(c1cncnc1)N1CCCC(c2nccs2)C1 (stereo unspecified) | 117.1%
Fc1cccc(-c2c[nH]c([C@@H]3COCCN3C3CCOCC3)n2)c1 | 5.513%
O=C(c1cccc(F)c1)N1C[C@@H](CN2CCCCC2)[C@@H](CO)C1 | 0.9976%
Cc1nc(CNCC2COCc3c(-c4ccoc4)nnn3C2)cs1 (stereo unspecified) | -8.682%
CCCS(=O)(=O)N1CC[C@H]2O[C@H](c3nnc(C)o3)CC[C@H]21 | -25.7%
O=C(c1cnc(OCC(F)(F)F)c(Cl)c1)N1CCc2ccc(O)cc2C1 | -3.134%
CCc1noc(C)c1C(=O)N1CCCC1Cn1nc(C)cc1C (stereo unspecified) | -1.879%
Cc1ccc(C)c(C(=O)CN2C(=O)c3ccccc3CS2(=O)=O)c1 | -17.22%
Cc1[nH]ccc1C(=O)N1C[C@H]2CC[C@@H]1CN(S(=O)(=O)N(C)C)C2 | -3.55%
